Experiment [1] can be described thus: qHTS assay to identify small molecule agonists of the sonic hedgehog signaling (Shh) pathway (AID 1259368; calls by dose curve; note: nearly all actives have a fitted effect of over 15% in size; note: potency is the fitted concentration of half-maximal effect). The gist of the method: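 NIH/3T3-derived 3T3Gli1-Luc cells with stably integrated Gli1-driven firefly luciferase, 2,000 cells/well, compounds added after 4 hr. Incubated 24 hr at 37C, 5% CO2; luminescence read after 30 min with luciferase reagent at room temperature.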
Background: In qHTS, concentration-response curves come from the screen itself.

In experiment [2] the target is Estrogen receptor beta (Homo sapiens) (UniProt Q92731). Put plainly: qHTS assay to identify small molecule agonists of the estrogen receptor beta (ER-beta) signaling pathway (AID 1259377; active = well fitted activation curve with a large enough effect in the signal ratio in the repeat runs, not every such curve was filed as active; the % refers to the signal ratio). In outline: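 ER-beta-UAS-bla HEK293T (GripTite) cells carrying a UAS-driven beta-lactamase reporter, in medium with 2% charcoal-stripped FBS, were exposed to compounds for 16 hr at 37C; LiveBLAzer B/G FRET substrate was then added and fluorescence read after 2 hours at room temperature.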

The target is the same in experiment [3]. The experiment is described as follows: qHTS assay to identify small molecule antagonists of the estrogen receptor beta (ER-beta) signaling pathway (AID 1259378; active = well fitted inhibition curve with a large enough effect in the signal ratio in the repeat runs, not every such curve was filed as active; the % refers to the signal ratio). In outline: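 Antagonist mode: compounds added to beta-lactamase reporter HEK293T ER-beta-UAS cells stimulated with E2 (1nM final), 16 hr at 37C. LiveBLAzer B/G FRET substrate, 2 hours room temperature, fluorescence read-out.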

A short description of experiment [4]: qHTS assay to identify small molecule agonists of the androgen receptor (AR) signaling pathway in the presence of an antagonist - cell viability counter screen (AID 1259379). Note: nearly all actives have a fitted effect of over 25% in size. Note: potency is the fitted concentration of half-maximal effect. In outline: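 MDA-kb2 cells (MMTV-luciferase, AR/GR), 3,000/well, 5 h attachment, then 3.0 µM nilutamide (final) and compounds at 15 concentrations. Viability by CellTiter-Fluor fluorescence after 16 h at 37 °C, 0% CO2, in the reporter wells.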

Experiment [5] is described as follows: qHTS assay to identify small molecule antagonists of the estrogen receptor beta (ER-beta) signaling pathway - cell viability counter screen (AID 1259382). Note: nearly all actives have a fitted effect of over 55% in size. Note: potency is the fitted concentration of half-maximal effect. In outline:
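ER-beta-UAS-bla HEK293T cells in 2% charcoal-stripped FBS medium, treated with compound plus 1 nM 17-beta-estradiol for 16 h at 37C. Viability read by CellTiter-Glo luminescence after 30 min at room temperature in the same wells.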

The target in experiment [6] is Estrogen receptor (Homo sapiens) (UniProt P03372). The experiment is described as follows: qHTS assay to identify small molecule agonists of the estrogen receptor alpha (ER-alpha) signaling pathway in the presence of an antagonist (AID 1259383; calls by dose curve; note: top concentration of the series differs between compounds; nearly all actives have a fitted effect of over 15% in size). The gist of the method:
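VM7Luc4E2 cells express endogenous full-length ER-alpha with an ERE-luciferase reporter and were hormone-deprived for 5 days. Compounds at 15 concentrations were added with 10.0nM ICI-182,780 for 22hr at 37C. Luminescence was read with ONE-Glo.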

Experiment [7] can be described thus: qHTS assay to identify small molecule agonists of the estrogen receptor alpha (ER-alpha) signaling pathway in the presence of an antagonist - cell viability counter screen (AID 1259386).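 Note: cells exposed to compounds for 22 h at 37 °C before the viability read; nearly all actives have a fitted effect of over 30% in size.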 Note: potency is the fitted concentration of half-maximal effect. The gist of the method:
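Cell viability in VM7Luc4E2 cells (endogenous full-length ER-alpha) measured by CellTiter-Fluor fluorescence in the same wells as the luciferase screen. Cells pre-cultured 5 days in charcoal-stripped serum, then treated 22 h with compounds at 15 concentrations plus 10.0nM ICI-182,780.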

In experiment [8] the target is Progesterone receptor (Homo sapiens) (UniProt P06401). Put plainly: qHTS assay to identify small molecule agonists of the progesterone receptor (PR) signaling pathway (AID 1346784; calls by dose curve; note: nearly all actives have a fitted effect of over 30% in size). In outline:
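PR-UAS-bla HEK 293T cells carrying a UAS-driven beta-lactamase reporter were seeded in medium with 2% charcoal-stripped FBS, preincubated 6 hr at 37C, then exposed to compounds in DMSO for 16 hr; agonism was read by LiveBLAzer B/G FRET fluorescence.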

Experiment [9] in a line: qHTS assay to identify small molecule antagonists of the TGF-beta/Smad signaling pathway - cell viability counter screen (AID 1346824). Note: nearly all actives have a fitted effect of over 50% in size. The gist of the method:
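Cytotoxicity counter-screen run in the same wells as the beta-lactamase Smad reporter read: CellTiter-Glo luminescence after 30 min at room temperature. HEK 293T SBE-bla cells had 5 hr compound exposure at 37 C with TGF-beta1 (0.25 ng/mL stock).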

Experiment [10] in a line: qHTS assay to identify small molecule agonists of the TGF-beta/Smad signaling pathway - cell viability counter screen (AID 1346829). Note: top concentration of the series differs between compounds; nearly all actives have a fitted effect of over 45% in size. In outline: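 CellTiter-Glo luminescence readout; SBE-bla HEK 293T cells, overnight plating, compound 5 hr at 37 C/5% CO2, then bla substrate 2 hr RT, then CellTiter-Glo 30 min RT.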
Experiment [11] can be described thus: qHTS assay to identify small molecule agonists of the TGF-beta/Smad signaling pathway (AID 1346859; active = well fitted activation curve with a large enough effect in the signal ratio in the repeat runs, not every such curve was filed as active; the % refers to the signal ratio; note: series mostly up to about 77 µM). The gist of the method:
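HEK 293T cells stably carrying a beta-lactamase reporter driven by the Smad binding element were seeded overnight, exposed to DMSO-dissolved compounds for 5 hr at 37 C, 5% CO2, then loaded with FRET substrate for 2 hr at room temperature.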

Experiment [12] addresses Thyrotropin-releasing hormone receptor (Homo sapiens) (UniProt P34981). The experiment is described as follows: qHTS assay to identify small molecule antagonists of the thyrotropin-releasing hormone receptor (TRHR) signaling pathway (AID 1346877; active = well fitted inhibition curve with a large enough effect in the repeat runs, not every such curve was filed as active; note: series mostly up to about 51 µM). In outline: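 TRHR-expressing HEK293 cells loaded with calcium dye for 2 h at 37 C; compounds pre-incubated 5 min at room temperature before TRH challenge at 1 nM final. Intracellular calcium fluorescence read kinetically for 3 min; 15 concentrations in triplicate.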

Experiment [13] can be described thus: qHTS assay to identify small molecule agonists of the estrogen receptor beta (ER-beta) signaling pathway - cell viability counter screen (AID 1259380). Note: nearly all actives have a fitted effect of over 30% in size. Note: potency is the fitted concentration of half-maximal effect. The gist of the method:
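ER-beta-UAS-bla HEK293T cells in medium with 2% charcoal-stripped FBS, pre-incubated 6 hr, then treated 16 hr at 37C. Cytotoxicity read in the same wells by CellTiter-Glo luminescence after 30 min at room temperature.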

Experiment [14] concerns the target Androgen receptor (Homo sapiens) (UniProt P10275). Put plainly: qHTS assay to identify small molecule agonists of the androgen receptor (AR) signaling pathway in the presence of an antagonist (AID 1259381; calls by dose curve; note: nearly all actives have a fitted effect of over 15% in size). In outline:
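MDA-kb2 cells carrying MMTV-luciferase (AR/GR responsive), 3,000 cells/well, co-treated with 3.0 uM nilutamide final. Compounds at 15 concentrations, 16 hr at 37C without CO2. Luciferase luminescence read after 30 min with ONE-Glo.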

A short description of experiment [15]: qHTS assay to identify small molecule agonists or antagonists of the thyroid stimulating hormone receptor (TSHR) signaling pathway - wild type cell line counter screen (AID 1259384; calls by dose curve). The gist of the method:
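Counter screen in untransfected Hek293: compounds (15-point titration, triplicate) plus phosphodiesterase inhibitor Ro20-1724 added after 18 h plating; 30 min RT. Intracellular cAMP via competitive d2/cryptate immunoassay, 1 h incubation.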

Experiment [16] concerns the target Thyrotropin receptor (Homo sapiens) (UniProt P16473). Put plainly: qHTS assay to identify small molecule antagonists of the thyroid stimulating hormone receptor (TSHR) signaling pathway (AID 1259385; calls by dose curve; note: nearly all actives have a fitted effect of over 20% in size; note: potency is the fitted concentration of half-maximal effect). The gist of the method:
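Antagonist mode: compound-treated TSHR-expressing HEK293 cells were stimulated with 1.5 ng/mL TSH (final) in presence of Ro20-1724 for 30 min at RT. HTRF cAMP detection after 1 h; each compound tested at 15 concentrations, triplicate.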

Experiment [17] concerns the target Progesterone receptor (Homo sapiens) (UniProt P06401). The experiment is described as follows: qHTS assay to identify small molecule antagonists of the progesterone receptor (PR) signaling pathway (AID 1346795; active = well fitted inhibition curve with a large enough effect in the signal ratio in the repeat runs, not every such curve was filed as active; the % refers to the signal ratio). The gist of the method:
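PR-UAS-bla HEK293T cells carrying a UAS-driven beta-lactamase reporter were plated in medium with 2% charcoal-stripped FBS and rested 6 hr at 37C. Compounds were added with 1 nM R5020 (final) for 16 hr, then FRET substrate loaded 2 hr at room temperature.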

Experiment [18] is described as follows: qHTS assay to identify small molecule antagonists of the progesterone receptor (PR) signaling pathway - cell viability counter screen (AID 1346798). Note: nearly all actives have a fitted effect of over 50% in size. Note: potency is the fitted concentration of half-maximal effect. In outline:
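PR-UAS-bla HEK293T cells in medium with 2% charcoal-stripped FBS were treated with compounds plus R5020 for 16 hr at 37C. Cell viability was then read by CellTiter-Glo luminescence after 30 min at room temperature in the same wells.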

A short description of experiment [19]: qHTS assay to identify small molecule agonists of the progesterone receptor (PR) signaling pathway - cell viability counter screen (AID 1346799; calls by dose curve; note: nearly all actives have a fitted effect of over 45% in size; note: potency is the fitted concentration of half-maximal effect). In outline: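 PR-UAS-bla HEK293T cells, 3,000 per well in medium with 2% charcoal-stripped FBS, were preincubated 6 hr at 37C, then exposed to compounds for 16 hr; viability was read as CellTiter-Glo luminescence after 30 min at room temperature.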

Values without a mark were called inactive. Results filed as inconclusive are left out. Active and inactive are the calls of the source. Unless noted, calls come from the whole dose curve; as a rule, active = well fitted curve in the direction sought with a large enough effect in the repeat runs; inconclusive = weak or mixed curves; inactive = no such curve, though single readings can be large; an effect the other way counts as inactive or inconclusive.

Sequence of Estrogen receptor (Homo sapiens) (P03372 whole entry, looked up): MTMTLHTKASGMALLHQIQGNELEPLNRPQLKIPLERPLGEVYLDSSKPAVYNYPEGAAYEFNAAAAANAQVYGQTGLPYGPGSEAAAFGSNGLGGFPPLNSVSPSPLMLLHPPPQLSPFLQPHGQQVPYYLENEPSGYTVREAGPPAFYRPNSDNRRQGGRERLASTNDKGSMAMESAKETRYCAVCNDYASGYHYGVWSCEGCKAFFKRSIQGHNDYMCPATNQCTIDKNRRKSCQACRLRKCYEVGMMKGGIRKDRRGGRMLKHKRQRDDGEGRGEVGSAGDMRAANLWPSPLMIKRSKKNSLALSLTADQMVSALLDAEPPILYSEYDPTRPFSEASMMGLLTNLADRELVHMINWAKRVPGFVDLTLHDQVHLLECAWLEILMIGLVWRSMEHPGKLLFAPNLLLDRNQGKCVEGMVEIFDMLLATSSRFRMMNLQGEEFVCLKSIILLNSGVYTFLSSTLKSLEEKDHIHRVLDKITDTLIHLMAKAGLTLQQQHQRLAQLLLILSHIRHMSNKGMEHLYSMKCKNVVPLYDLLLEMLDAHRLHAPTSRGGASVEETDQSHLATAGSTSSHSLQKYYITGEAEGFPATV
Sequence of Thyrotropin receptor (Homo sapiens) (P16473 whole entry, looked up): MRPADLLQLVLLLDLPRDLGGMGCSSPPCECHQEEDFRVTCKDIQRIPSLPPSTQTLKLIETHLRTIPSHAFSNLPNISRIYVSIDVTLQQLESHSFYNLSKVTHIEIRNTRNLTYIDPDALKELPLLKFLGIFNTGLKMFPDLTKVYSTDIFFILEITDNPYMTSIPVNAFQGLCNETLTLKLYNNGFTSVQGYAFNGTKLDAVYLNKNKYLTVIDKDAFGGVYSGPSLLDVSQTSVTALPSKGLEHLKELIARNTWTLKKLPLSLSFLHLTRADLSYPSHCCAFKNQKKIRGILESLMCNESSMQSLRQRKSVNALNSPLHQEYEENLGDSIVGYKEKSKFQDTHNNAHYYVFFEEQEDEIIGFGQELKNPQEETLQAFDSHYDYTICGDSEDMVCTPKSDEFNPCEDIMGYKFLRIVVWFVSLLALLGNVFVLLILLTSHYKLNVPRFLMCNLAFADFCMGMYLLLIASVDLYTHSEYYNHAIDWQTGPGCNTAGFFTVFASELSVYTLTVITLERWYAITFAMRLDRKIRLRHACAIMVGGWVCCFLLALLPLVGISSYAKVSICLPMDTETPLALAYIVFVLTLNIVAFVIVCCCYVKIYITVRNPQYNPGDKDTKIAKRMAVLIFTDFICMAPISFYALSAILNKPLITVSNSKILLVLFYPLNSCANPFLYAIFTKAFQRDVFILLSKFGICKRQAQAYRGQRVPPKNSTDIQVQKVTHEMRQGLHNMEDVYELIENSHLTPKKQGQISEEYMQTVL
Sequence of Estrogen receptor beta (Homo sapiens) (Q92731 whole entry, looked up): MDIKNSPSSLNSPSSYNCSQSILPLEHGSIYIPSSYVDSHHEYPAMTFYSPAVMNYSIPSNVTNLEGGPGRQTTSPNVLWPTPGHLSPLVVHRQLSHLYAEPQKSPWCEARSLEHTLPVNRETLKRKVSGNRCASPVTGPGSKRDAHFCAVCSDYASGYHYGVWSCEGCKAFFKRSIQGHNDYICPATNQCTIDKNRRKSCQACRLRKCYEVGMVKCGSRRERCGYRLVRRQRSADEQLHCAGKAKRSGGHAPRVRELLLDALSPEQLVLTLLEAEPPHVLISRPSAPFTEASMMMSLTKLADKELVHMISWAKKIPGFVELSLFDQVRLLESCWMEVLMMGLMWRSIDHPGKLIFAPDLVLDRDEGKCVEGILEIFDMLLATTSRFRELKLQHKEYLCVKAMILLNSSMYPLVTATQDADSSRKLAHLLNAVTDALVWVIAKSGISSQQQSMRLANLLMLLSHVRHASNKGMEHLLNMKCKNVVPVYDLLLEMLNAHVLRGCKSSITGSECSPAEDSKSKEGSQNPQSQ
Sequence of Progesterone receptor (Homo sapiens) (P06401 whole entry, looked up): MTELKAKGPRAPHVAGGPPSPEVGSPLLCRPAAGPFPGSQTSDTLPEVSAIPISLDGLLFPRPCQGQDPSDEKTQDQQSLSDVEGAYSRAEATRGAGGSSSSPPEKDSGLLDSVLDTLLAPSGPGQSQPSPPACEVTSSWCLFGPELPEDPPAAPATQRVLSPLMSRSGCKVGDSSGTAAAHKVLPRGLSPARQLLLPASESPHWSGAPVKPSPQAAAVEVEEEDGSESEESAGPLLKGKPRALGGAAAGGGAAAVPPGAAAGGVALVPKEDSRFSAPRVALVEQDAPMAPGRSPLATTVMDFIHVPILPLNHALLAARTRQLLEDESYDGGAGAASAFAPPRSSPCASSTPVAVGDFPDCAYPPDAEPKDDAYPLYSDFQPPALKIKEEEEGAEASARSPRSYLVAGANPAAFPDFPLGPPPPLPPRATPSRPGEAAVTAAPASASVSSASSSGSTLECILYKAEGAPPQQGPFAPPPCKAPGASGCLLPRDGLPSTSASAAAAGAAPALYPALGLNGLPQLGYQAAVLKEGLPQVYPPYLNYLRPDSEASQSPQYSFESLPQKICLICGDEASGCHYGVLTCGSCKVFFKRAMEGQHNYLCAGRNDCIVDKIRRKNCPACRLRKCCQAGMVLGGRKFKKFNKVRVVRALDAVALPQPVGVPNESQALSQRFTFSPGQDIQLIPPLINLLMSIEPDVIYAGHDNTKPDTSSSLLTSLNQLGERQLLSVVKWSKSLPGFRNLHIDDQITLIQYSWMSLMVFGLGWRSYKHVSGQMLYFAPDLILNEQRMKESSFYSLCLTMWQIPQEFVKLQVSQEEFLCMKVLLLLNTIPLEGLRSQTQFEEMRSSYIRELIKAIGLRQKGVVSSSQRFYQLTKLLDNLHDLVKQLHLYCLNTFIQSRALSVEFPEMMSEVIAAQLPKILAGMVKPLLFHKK
Sequence of Thyrotropin-releasing hormone receptor (Homo sapiens) (P34981 whole entry, looked up): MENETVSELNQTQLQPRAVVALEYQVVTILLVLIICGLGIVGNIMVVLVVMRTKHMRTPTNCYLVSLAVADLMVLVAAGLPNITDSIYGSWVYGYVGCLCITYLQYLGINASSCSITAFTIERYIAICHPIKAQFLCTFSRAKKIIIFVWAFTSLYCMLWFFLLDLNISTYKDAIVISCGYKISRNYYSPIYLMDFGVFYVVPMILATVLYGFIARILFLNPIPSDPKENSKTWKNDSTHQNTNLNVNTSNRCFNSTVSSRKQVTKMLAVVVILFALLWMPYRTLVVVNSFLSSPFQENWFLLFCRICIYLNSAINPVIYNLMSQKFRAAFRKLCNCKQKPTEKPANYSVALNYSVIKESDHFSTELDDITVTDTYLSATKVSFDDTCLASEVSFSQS
Sequence of Androgen receptor (Homo sapiens) (P10275 whole entry, looked up): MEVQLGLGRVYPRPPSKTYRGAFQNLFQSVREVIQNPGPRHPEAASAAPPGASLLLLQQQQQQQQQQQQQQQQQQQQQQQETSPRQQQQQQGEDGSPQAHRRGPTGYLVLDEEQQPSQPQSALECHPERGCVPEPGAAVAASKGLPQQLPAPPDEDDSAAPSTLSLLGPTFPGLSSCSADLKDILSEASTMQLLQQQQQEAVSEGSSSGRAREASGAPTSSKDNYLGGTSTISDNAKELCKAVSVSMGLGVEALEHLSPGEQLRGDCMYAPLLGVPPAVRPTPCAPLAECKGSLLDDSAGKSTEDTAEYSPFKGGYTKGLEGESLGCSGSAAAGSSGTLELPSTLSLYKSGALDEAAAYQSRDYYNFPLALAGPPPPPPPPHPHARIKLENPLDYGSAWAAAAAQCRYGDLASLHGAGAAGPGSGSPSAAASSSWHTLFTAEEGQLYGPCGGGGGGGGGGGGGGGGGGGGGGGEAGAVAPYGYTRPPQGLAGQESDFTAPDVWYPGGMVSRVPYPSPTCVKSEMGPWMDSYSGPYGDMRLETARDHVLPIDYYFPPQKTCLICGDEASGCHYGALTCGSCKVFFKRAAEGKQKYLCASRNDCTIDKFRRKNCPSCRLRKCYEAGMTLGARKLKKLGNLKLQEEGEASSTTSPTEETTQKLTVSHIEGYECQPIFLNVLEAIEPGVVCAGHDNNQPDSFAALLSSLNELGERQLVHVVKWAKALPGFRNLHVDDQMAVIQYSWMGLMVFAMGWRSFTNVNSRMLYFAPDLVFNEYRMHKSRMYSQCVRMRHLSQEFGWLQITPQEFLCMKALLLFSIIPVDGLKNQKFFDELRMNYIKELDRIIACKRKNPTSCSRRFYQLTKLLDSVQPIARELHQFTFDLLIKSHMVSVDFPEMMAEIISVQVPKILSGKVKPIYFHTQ

Consider `CC(C)OCC1CO1` (centres undefined), for which the Potency entry in experiment [1], in experiment [2], in [3], in experiment [4], in experiment [5] and in experiment [6] was “inactive” in each case. The Potency entry in experiment [7] and in [8] was “inactive” in each case. Moreover, the compound was classed as inactive in [9], in experiment [10], in [11] and in [12].

`OCC1CC=CCC1` (centres undefined): the Potency result in experiment [1], in experiment [4], in experiment [13], in experiment [14], in experiment [5] and in experiment [16] was “inactive” each time. Also, the Potency result in [7], in [8], in [17], in experiment [18] and in experiment [19] was “inactive” each time. Moreover, the compound was classed as inactive in experiment [15], in [9], in experiment [10] and in experiment [11].

In the case of `CO[C@H]1C=CO[C@@]2(C)Oc3c(C)c(O)c4c(O)c(c5c(c4c3C2=O)=NC2(CCN(CC(C)C)CC2)N=5)NC(=O)/C(C)=C\C=C/[C@H](C)[C@H](O)[C@@H](C)[C@@H](O)[C@@H](C)[C@H](OC(C)=O)[C@@H]1C`, the Potency entry in experiment [1], in experiment [2], in experiment [13], in experiment [14], in experiment [5] and in experiment [6] was “inactive” in each case. The Potency result in experiment [17] was “inactive”. The results for the Potency in experiment [4] and in experiment [7] were 47.5 µM (active) and 26.7 µM (active), respectively. Moreover, the call in [15], in experiment [9], in experiment [10] and in [12] was inactive.

Turning to `Cc1ccccc1N1C(=O)c2cc(S(N)(=O)=O)c(Cl)cc2NC1C` (centres undefined), the Potency entry in experiment [1], in [2], in experiment [3], in [4], in experiment [5] and in experiment [16] was “inactive” each time. Further, the Potency result in experiment [7], in experiment [8], in experiment [17], in experiment [18] and in experiment [19] was “inactive” in each case. Moreover, the compound was called inactive in [15], in [9], in [10] and in [11].

Turning to `C[C@@H]1C[C@H]2[C@@H]3CCC4=CC(=O)C=C[C@]4(C)[C@@]3(F)[C@@H](O)C[C@]2(C)[C@H]1C(=O)CO`, the Potency entry in experiment [1], in [2], in experiment [3], in [4], in experiment [5] and in experiment [16] was “inactive” in each case. Moreover, the Potency entry in [7], in experiment [17] and in [18] was “inactive” each time. Also, the compound was called inactive in [15], in [9], in experiment [10], in experiment [11] and in [12].

With `CCCCCCCC/C=C\CCCCCCCC(=O)OC(CO)CO`, the Potency entry in [1], in [7], in experiment [8], in [17], in experiment [18] and in experiment [19] was “inactive” throughout. Besides, the outcome in experiment [9], in experiment [10], in [11] and in experiment [12] was inactive.

Regarding `COc1cc2[nH]c(=O)[nH]c(=O)c2cc1OC`, the Potency result in experiment [1], in experiment [4], in experiment [5], in experiment [6], in experiment [16] and in experiment [7] was “inactive” throughout. Further, the Potency result in [8], in [17], in experiment [18] and in experiment [19] was “inactive” in each case. The compound was classed as inactive in experiment [15], in experiment [9], in [10], in [11] and in experiment [12].

`CC1=C(/C=C/C(C)=C\C=C\C(C)=C\C(=O)O)C(C)(C)CCC1`: in experiment [1], the Potency is 8.63 µM (active). In addition, the Potency result in experiment [6] and in [18] was “inactive” throughout. Besides, the outcome in experiment [9], in experiment [10] and in experiment [12] was inactive.

On to `CC[C@@H]([C@H](C)O)n1ncn(-c2ccc(N3CCN(c4ccc(OC[C@@H]5CO[C@@](Cn6cncn6)(c6ccc(F)cc6F)C5)cc4)CC3)cc2)c1=O`, for which the Potency entry in experiment [1], in [7] and in experiment [8] was “inactive” in each case. Besides, the Potency in [4] is 11.9 µM (active); in experiment [13], 4.22 µM (active); in experiment [5] it was 9.44 µM (active); in [16], 29.8 µM (active); in experiment [18], 16.8 µM (active); in [19], 16.8 µM (active). Further, the compound was classed as inactive in experiment [15], in experiment [11] and in experiment [12].

With `C(=C\c1ccccc1)/CN1CCN(C(c2ccccc2)c2ccccc2)CC1`, the Potency result in [1], in experiment [4] and in experiment [7] was “inactive” each time. Moreover, the compound was called inactive in experiment [15], in experiment [10], in experiment [11] and in [12].

For the origin of these results see PubChem BioAssay (Tox21).
